The record followed here is PubChem BioAssay (NCATS).

SMILES strings stand for the structures. Where “and” joins values, the source holds several entries; their conditions need not be identical. Identical values can stand only once. Inconclusive results are not listed. Calls of active or inactive are those of the source. Calls come from the whole dose curve; as a rule, active = well fitted curve in the direction sought with a large enough effect; inconclusive = small, poorly fitted or top-dose-only effect, or another doubt; inactive = no such curve, though single readings can be large or run the other way.
% is set by controls: 0 for no effect and ±100 for the full control effect.

The experiment can be described thus: qHTS Assay for Identifying Gametocytocidal Compounds (AID 743244).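 Note: actives lower the fluorescent signal which means gametocytes are killed.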 The following applies: P. falciparum 3D7 stage III-V gametocytes, alamarBlue, 72 h; max response: hits give low values. The essentials:
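P. falciparum 3D7 stage III–V gametocytes (20,000 cells/well) were exposed to compounds for 72 h at 37 °C, 5% CO2. AlamarBlue was then added for 24 h; decreased resorufin fluorescence (Ex 525/Em 598 nm) indicated loss of viability.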
(In general: In qHTS, concentration-response curves come from the screen itself.)
Turning to `CC(C)(Oc1ccc(C2CCCc3ccccc32)cc1)C(=O)O` (stereo not drawn), the max response is -6.04% (inactive).
With `OC/C=C/c1ccccc1`, the max response was 2.6% (inactive).
With `CCN(CC)CCOC(=O)c1cccnc1`, the max response was 6.67% (inactive).
In the case of `O=C(O)[C@@H]1C[C@H](CP(=O)(O)O)CCN1` it was 11.7% (inactive); in that of `N=C(N)c1ccc(/C=C/c2ccc(C(=N)N)cc2O)cc1`, 21.7% (inactive); in that of `CCOc1ccc(S(=O)(=O)O)c2cccnc12`, 1.62% (inactive).
The same measure for `CCCCCc1ccc(C)cc1O`: 3.19% (inactive); for `CO[C@H]1C[C@H](O[C@H]2[C@H](C)[C@@H](O[C@@H]3O[C@H](C)C[C@H](N(C)C)[C@H]3O)[C@@H](C)C[C@]3(CO3)C(=O)[C@H](C)[C@@H](O)[C@@H](C)[C@@H](C)OC(=O)[C@@H]2C)O[C@@H](C)[C@@H]1O`: -2.69% (inactive).
The same measure for `NC(=O)[C@H]1O[C@@H](O)[C@H](O)[C@@H](O)[C@@H]1O`: -1.37% (inactive); for `CCCCC[C@H](O)/C=C/[C@@H]1[C@H]2C/C(=C/CCCC(=O)O)O[C@H]2C[C@H]1O`: 18.5% (inactive); for `O=C1c2ccccc2C(=O)C1c1ccc(F)cc1`: 5.59% (inactive).
`CC[C@H](CC[C@@H](C)[C@H]1CC[C@H]2[C@@H]3CC=C4C[C@@H](O)CC[C@]4(C)[C@H]3CC[C@]12C)C(C)C`: the max response was 14.2% (inactive).
The same measure for `CC(CNC(=O)c1cccnc1)NC(=O)c1cccnc1` (stereo not drawn): -8.6% (inactive); for `NCC[C@H](O)C(=O)N[C@@H]1C[C@H](N)[C@@H](O[C@H]2O[C@H](CN)[C@@H](O)[C@H](O)[C@H]2O)[C@H](O)[C@H]1O[C@H]1O[C@H](CO)[C@@H](O)[C@H](N)[C@H]1O`: -2.69% (inactive).
On to `Cc1ncc(COP(=O)(O)O)c(CN)c1O`, for which the max response is -10.8% (inactive).
As to `CCOc1ccc(NC(=S)Nc2ccc(OCC)cc2)cc1`, the max response was 1.34% (inactive).
On to `COc1cc2c(cc1OC)[C@@H](c1ccccc1)CN(C)CC2`, for which the max response is -3.71% (inactive).
In the case of `C[C@@H]1O[C@@H](OC[C@H]2O[C@@H](Oc3c(-c4ccc(OCCO)c(OCCO)c4)oc4cc(OCCO)cc(O)c4c3=O)[C@H](O)[C@@H](O)[C@@H]2O)[C@H](O)[C@H](O)[C@H]1O` it was 6.8% (inactive).
The same measure for `CCCCCCCCCCCCCCCC(=O)OC[C@H](COP(=O)([O-])OCC[N+](C)(C)C)OC(=O)CCCCCCCCCCCCCCC`: 1.23% (inactive); for `C=C1[C@@H]2CC[C@@H](C2)C1(C)C`: -12.4% (inactive); for `C=Cc1ccc(S(=O)(=O)O)cc1`: -6.42% (inactive).
The same measure for `CC[C@H]1NC(=O)[C@@H](NC(=O)c2ncccc2O)[C@@H](C)OC(=O)[C@H](c2ccccc2)NC(=O)[C@@H]2CC(=O)CCN2C(=O)[C@H](Cc2ccccc2)N(C)C(=O)[C@@H]2CCCN2C1=O`: 3.22% (inactive); for `Cc1cccc(C)c1NC(=O)C1CCCCN1C` (stereo not drawn): -1.88% (inactive).
`CC[C@H](C)[C@@H]1NC(=O)[C@H](Cc2ccc(O)cc2)NC(=O)[C@@H](N)CSSC[C@@H](C(=O)N2CCC[C@H]2C(=O)N[C@@H](CC(C)C)C(=O)NCC(N)=O)NC(=O)[C@H](CC(N)=O)NC(=O)[C@H](CCC(N)=O)NC1=O`: the max response is 0.419% (inactive).
The same measure for `F[Si-2](F)(F)(F)(F)F`: 2.76% (inactive); for `COc1ccc([C@@H]2CC(=O)c3c(O)cc(O[C@@H]4O[C@H](CO[C@@H]5O[C@@H](C)[C@H](O)[C@@H](O)[C@H]5O)[C@@H](O)[C@H](O)[C@H]4O)cc3O2)cc1O`: 22.8% (inactive); for `O=C(O)c1ccc(NC(=O)[C@H](Cc2ccc(O)cc2)NC(=O)c2ccccc2)cc1`: 0.0398% (inactive).
The same measure for `O=C(O)Cc1nn(Cc2ccc(Br)cc2F)c(=O)c2ccccc12`: -4.01% (inactive); for `CCN(CC)CCC(=O)N1c2ccccc2Sc2ccc(C(F)(F)F)cc21`: -16% (inactive).
In the case of `CC(C)(C)CC(C)(C)c1cc(Cc2cc(C(C)(C)CC(C)(C)C)cc(-n3nc4ccccc4n3)c2O)c(O)c(-n2nc3ccccc3n2)c1` it was -7% (inactive); in that of `Cc1cc(-c2ccc(N=Nc3ccc4c(S(=O)(=O)O)cc(S(=O)(=O)O)c(N)c4c3O)c(C)c2)ccc1N=Nc1ccc2c(S(=O)(=O)O)cc(S(=O)(=O)O)c(N)c2c1O`, 18.4% (inactive) and 0.953% (inactive); in that of `O=P(O)(O)OC[C@H](O)CO`, -1.62% (inactive).
In the case of `Cc1ccc(S(=O)(=O)NC(=O)N[C@@H](C)Cc2ccccc2)cc1`, the max response was 23.6% (inactive).
With `CC(=O)N[C@@H](C=O)[C@@H](O)[C@H](O)[C@H](O)CO`, the max response is 11.4% (inactive).
With `COC(=O)CCC[N+](C)(C)C`, the max response was -8.11% (inactive).
Take `C=CCCCCCCCCC(=O)OC`: the max response is 16.7% (inactive).
In the case of `CC1(C)S[C@@H]2[C@H](N3C(=O)C(c4ccccc4)NC3(C)C)C(=O)N2[C@H]1C(=O)O` (stereo partly drawn) it was 5.31% (inactive).
As for `O=C(OCc1ccccc1)c1cccnc1`, the max response is -1.85% (inactive).
